Screening data deposited in PubChem by National Center for Advancing Translational Sciences (NCATS).
TDP1 cell CPT: qHTS for Inhibitors of human tyrosyl-DNA phosphodiesterase 1 (TDP1): qHTS in cells in presence of CPT. chicken DT40 Tdp1-/-;hTDP1 cells + 20 nM CPT, ATP luminescence, 48 h. Potency, µM (top dose mostly 46.2 µM), inactives show at the top dose activity change, negative = growth inhibition, usual class: inhibitors. 420,000 tested, 12% active; note: % is set by controls: 0 for no effect and ±100 for the full control effect; nearly all actives have a fitted effect of over 55% in size
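Chicken DT40 Tdp1-/- cells complemented with human TDP1, 400 cells/well, exposed to compounds plus 20 nM camptothecin for at least 48 h at 37 C; viability read as ATP content by CellTiter-Glo luminescence.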
TDP1 cell noCPT: qHTS for Inhibitors of human tyrosyl-DNA phosphodiesterase 1 (TDP1): qHTS in cells in absence of CPT. DT40 Tdp1-/- hTDP1 cells, no CPT, ATP luminescence, 48 h. 420,000 tested, 15% active. Potency, µM (top dose mostly 46.2 µM), for the others: at the highest dose activity change, negative = growth inhibition, usual class: inhibitors. AID 686978, 2013; note: % is set by controls: 0 for no effect and ±100 for the full control effect; nearly all actives have a fitted effect of over 55% in size
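Stably hTDP1-transfected Tdp1-null chicken DT40 cells were treated with library compounds minus camptothecin and grown for at least 48 hr at 37 °C, after which cellular ATP was quantified by luminescence.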
TGFb SMAD3 inh: qHTS for Inhibitors of TGF-b | AID 588855, 2011 | HepG2 CAGA-GFP TGF-b/SMAD3 reporter, GFP fluorescence, 18 h; TGF-beta stimulated, 500 pg/mL final | 410,000 tested, 1.2% active | Potency, µM (doses to about 46.1 µM), without a hit: at the top dose activity, negative = inhibition, actives largely listed as inhibitors; note: % is set by controls: 0 for no effect and ±100 for the full control effect; nearly all actives have a fitted effect of over 65% in size
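TGF-beta reporter screen: HEPG2 CAGA-GFP, 1% FBS, 500 pg/mL TGF-beta final, 18 h; per-cell GFP summed per well; curves fitted and categorized by class.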
HT1080NT lethal: qHTS for induction of synthetic lethality in tumor cells producing 2HG: qHTS for the HT-1080-NT fibrosarcoma cell line; HT-1080-NT fibrosarcoma viability, CellTiter-Glo ATP luminescence, 48 h; Potency, µM (highest dose often 46.1 µM), for inactives: at the top dose activity, negative = less viability, most hits filed as cytotoxic; 360,000 tested, 1.6% active; AID 686970, 2013;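 note: NT is the 2HG producing partner of a matched IDH1 knockdown line; 0% = DMSO-treated cells and -100% = media-only wells without cells; nearly all actives have a fitted effect of over 55% in size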
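Viability by CellTiter-Glo luminescence after 48 h compound exposure at 37C of HT-1080-NT cells (750/well, RPMI, 5% FBS). % activity scaled between DMSO wells and medium-only wells, then curve-fitted and categorized by curve class.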
HepG2 tox: qHTS for Inhibitors of TGF-b: Cytotox Counterscreen. HepG2 CAGA-GFP viability, ATP luminescence, 18 h. Potency, µM (series often up to 46.1 µM), inactives show at the top dose activity change, negative = cytotoxicity, hits mostly cytotoxic. 410,000 tested, 0.76% active. AID 588856, 2011
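CellTiter-Glo luminescence gave cytotoxicity after 18 hours at 37 degrees C. The cells were HepG2 CAGA-GFP in 1% FBS DMEM, stimulated with 500 pg/mL TGF-beta after compound addition. %Activity was normalised to no-cell wells (complete cell-killing) and DMSO (no toxicity), and curves were fitted and classified.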
HT1080 IDH1KD tx: qHTS for induction of synthetic lethality in tumor cells producing 2HG: qHTS for the HT-1080-IDH1KD cell line | HT-1080 IDH1 knockdown viability, ATP luminescence, 48 h | Potency, µM (highest dose often 46.1 µM), without a hit: at the top dose activity, negative = toxicity, hits mostly cytotoxic | 360,000 tested, 2% active | AID 686971, 2013;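 note: 0% = DMSO wells and -100% = cell-free medium wells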
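Luminescent ATP read-out (CellTiter-Glo, 10 min at room temperature) after 48 h compound exposure at 37 °C gave viability of IDH1-knockdown HT-1080 cells. Activity was normalised to DMSO and cell-free wells, then fitted as concentration-response curves.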
An asterisk follows results filed as active; ? = inconclusive; / = no result shown; [ ] = dose if it differs, or a comment. The list is not random: actives were taken first. Their share in the collection is about 17%. Calls come from the whole dose curve; as a rule, active = well fitted curve in the direction sought with a large enough effect; inconclusive = small, poorly fitted or top-dose-only effect, or another doubt; inactive = no such curve, though single readings can be large; an effect the other way counts as inactive or inconclusive. Potency is the fitted concentration of half-maximal effect.

SMILES	TDP1 cell CPT	TDP1 cell noCPT	TGFb SMAD3 inh	HT1080NT lethal	HepG2 tox	HT1080 IDH1KD tx
COc1ccc(C(=O)NC(=S)Nc2ccc(CN3CCOCC3)cc2)cc1Cl	18µM*	16µM*	-24%	-3%	-61%	-1%
COc1ccccc1C(=O)Nc1c(C(=O)c2ccccc2)oc2ccccc12	18µM*	?	-17%	/	-7%	/
Cc1ccc(Oc2c(C(N)=O)cc([N+](=O)[O-])cc2[N+](=O)[O-])cc1	5.8µM*	5.2µM*	?	?	-83%	?
O=C(Cn1ncc(Cl)c(Cl)c1=O)NC(=O)NC1CCCCC1	2.9µM*	2.9µM*	?	?	-52%	6.5µM*
CC1=C(C(=O)NCc2cccc(Cl)c2)C2(CCCCCC2)OC1=O	?	1.8µM*	-7%	/	-26%	/
CCc1ccc(NC(=O)c2ccc3nc(C(C)C)oc3c2)cc1	?	18µM*	?	/	-6%	/
CCCOc1cccc(C2c3c(-c4ccccc4O)n[nH]c3C(=O)N2Cc2ccco2)c1 (stereo unspecified)	?	?	?	/	-111%	/
CCOC(=O)c1ccc(NC(=O)C2=C(C)Nc3nc(SCc4ccc(Cl)cc4)nn3C2c2ccc(C)cc2)cc1 (stereo unspecified)	-15%	-3%	-1%	/	-3%	/
CCC(C)NC(=S)Nc1ccc2nc(N3CCN(CC)CC3)cc(C)c2c1 (stereo unspecified)	?	23µM*	1%	-3%	-45%	-1%
CCOC(=O)c1cc(-c2ccccc2)sc1NC(=O)CC(C)C	-16%	?	0%	0%	-20%	0%
Cc1cccc(C(=O)NC(C(=O)Nc2nc(-c3ccccn3)cs2)C(C)C)c1 (stereo unspecified)	13µM*	12µM*	?	-28%	-6%	?
CC1=C(C(=O)Nc2ccc(C)c(C)c2)C2(CCCCCC2)OC1=O	15µM*	?	0%	/	-27%	/
CCN(CC)CCN1C(=O)C(O)=C(C(=O)c2cc3cccc(OC)c3o2)C1c1cccs1 (stereo unspecified)	1%	-19%	21%	17%	-15%	12%
Clc1ccc2nc(-c3cccc(SC4CCCCC4)c3)c(NCc3ccccc3)n2c1	16µM*	?	3%	0%	-19%	0%
CCn1c2ccccc2c(=O)c2ccccc21	?	-15%	-13%	10%	-15%	-16%
N#Cc1nc(COc2ccccc2Cl)oc1NCCc1ccccc1	?	16µM*	?	/	-25%	/
Cc1ccc(CN2C(=O)C3(c4ccccc42)N(c2ccc(C)c(Cl)c2)C(=O)CS3(=O)=O)cc1 (stereo unspecified)	?	?	-15%	/	-31%	/
COc1ccc(NC(=O)COC(=O)CNC(=O)C2CCCCC2)cc1OC	-19%	-2%	-4%	-2%	0%	-2%
CCOC1=C2CN(S(=O)(=O)c3ccc(C)cc3)C(c3ccc(CC)cc3)CC2N(S(=O)(=O)c2ccc(C)cc2)C(c2ccc(CC)cc2)C1 (stereo unspecified)	3.7µM*	2.1µM*	/	17%	/	9%
CC(=O)Nc1ccc(-c2ccnc3c2CC(C(=O)NCc2ccccc2)O3)cc1 (stereo unspecified)	0.023µM*	0.018µM*	?	?	0%	?
C[C@@H]1CN([C@H](C)CO)C(=O)c2c(c3ccccc3n2C)-c2ccccc2CO[C@@H]1CN(C)S(=O)(=O)c1cccs1	?	21µM*	?	-18%	-20%	?
CCN(CC1COc2ccccc2O1)C(=S)NCCCN(C)C (stereo unspecified)	16µM*	18µM*	6%	0%	-19%	-15%
O=S1(=O)CCO[C@H]2Cc3ccccc3[C@H]2N1Cc1ccc(Cl)cc1	?	?	?	-2%	-34%	1%
CCOC(=O)c1nnc(-c2ccccc2)nc1Sc1c(Cl)cccc1Cl	21µM*	16µM*	10µM*	?	-115%	21µM*
Cc1nc(N(C)C2CCCCC2)c2nnn(Cc3ccc(F)cc3)c2n1	?	?	1%	15%	-3%	12%
SMILES	TDP1 cell CPT	TDP1 cell noCPT	TGFb SMAD3 inh	HT1080NT lethal	HepG2 tox	HT1080 IDH1KD tx
Cc1cccc(C(=O)N[C@H](C(=O)Nc2ncc(C)s2)C(C)C)c1	?	?	11µM*	-23%	7%	-25%
COc1ccccc1-c1cc(C(=O)Nc2cc(C)on2)no1	-7%	-17%	8%	-16%	-25%	-30%
CCN(CC)CCOC(=O)c1ccc(NC(=O)CCn2c(=O)oc3ccccc32)cc1	0%	-19%	0%	/	1%	/
O=C(c1cc(-c2ccc3c(c2)OCO3)on1)N1CCN(c2ccc(F)cc2)CC1	5%	-11%	-2%	-4%	12%	13%
O=C1c2c(O)cccc2[C@H]([C@@H]2O[C@H](CO)[C@@H](O)[C@H](O)[C@H]2O)c2cc(CO)cc(O)c21	-18%	0%	/	/	/	/
O=C(c1cc2ccccc2o1)N1CCN(CCOc2ccccc2)CC1	?	?	-25%	-1%	-20%	-9%
CCc1nnc(SCC(=O)Nc2ccc(F)cc2)o1	1%	20%	5%	-18%	1%	1%
CC1CN(CCNC(=O)C2CCCc3c2[nH]c2ccccc32)Cc2ccccc2O1 (stereo unspecified)	18%[9.04 µM]	?	/	/	/	/
COc1ccc(NS(=O)(=O)c2ccc3c(c2)CC(C)N3C(C)=O)c(OC)c1 (stereo unspecified)	18µM*	21µM*	-17%	/	-1%	/
O=C(Nc1cccc(-c2nc3ccccc3o2)c1)C(F)(F)F	3.7µM*	2.9µM*	?	/	-107%	/
Cc1cccc(NC(=O)CNC(=O)c2cccs2)n1	5%	1%	-16%	-1%	-4%	0%
